# Laboratory results published in PubChem BioAssay (Tox21).
# “And” between values parts separate entries of the source, which are not always exact repeats. Equal entries are not always repeated. Inconclusive results are not listed. A call without a number means that no potency is given here. The source made the active and inactive calls. Unless noted, the call rests on the fitted dose curve; in most records, active means well fitted curve in the direction sought with a large enough effect in the repeat runs; inconclusive means weak or mixed curves; inactive means no such curve, though single readings can be large; an effect the other way counts as inactive or inconclusive.
# Assays:
# [1] = qHTS assay for small molecules that induce genotoxicity in human embryonic kidney cells expressing luciferase-tagged ATAD5 (AID 651632); further: nearly all actives have a fitted effect of over 15% in size; further: potency means the concentration at half of the fitted maximal effect
# Procedure, shortened: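 Test compounds were delivered by pin tool onto HEK293T reporter cells (2,000/well) expressing ATAD5 fused to luciferase. After 16 hr at 37C, 5% CO2, Amplite was added for 30 min at room temperature and luminescence was measured.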
# [2] = qHTS assay for small molecule agonists of the p53 signaling pathway - cell viability (AID 651633; calls by dose curve; further: nearly all actives have a fitted effect of over 30% in size; further: potency means the concentration at half of the fitted maximal effect)
# Procedure, shortened: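 p53RE-bla cells, seeded at 4,000 per well and rested 5 h at 37 C/5% CO2, received compounds in DMSO for 16 h at 37 C. CellTiter-Glo was then added, and luminescence was read after 30 min at room temperature to gauge cytotoxicity.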
# [3] = qHTS assay for small molecules that induce genotoxicity in human embryonic kidney cells expressing luciferase-tagged ATAD5 - cell viability (AID 651634; calls by dose curve; further: nearly all actives have a fitted effect of over 25% in size; further: potency means the concentration at half of the fitted maximal effect)
# Procedure, shortened: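 Quantitative high-throughput format. HEK293T cells expressing ATAD5 fused to luciferase were plated at 2,000 cells/well and treated 15.5 hr with compound versus DMSO. Viability was determined by fluorescent live-cell protease substrate, 30 min at 37C.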
# [4] = qHTS assay for small molecule disruptors of the mitochondrial membrane potential - cell viability (AID 720634; calls by dose curve; further: nearly all actives have a fitted effect of over 20% in size; further: potency means the concentration at half of the fitted maximal effect)
# Procedure, shortened: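 Same-well counter-screen: following the MMP dye addition, CellTiter-Glo was added to 1 hr compound-treated HepG2 cells and luminescence read after 30 min at room temperature.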
# [5] = qHTS assay for small molecule disruptors of the mitochondrial membrane potential (AID 720635); further: potency means the concentration at half of the fitted maximal effect
# Procedure, shortened: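 HepG2 cells (2,000/well) attached overnight at 37C, then took compound for 1 hr at 37C, 5% CO2. Mito-MPS dye was added for 30 min; fluorescence was read at 490/535 nm (monomers) and 540/590 nm (aggregates).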
# [6] = qHTS assay to test for compound auto fluorescence at 590 nm (red) in HepG2 cells (AID 720674)
# Procedure, shortened: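 Rose Bengal sodium served as the red fluorophore standard. HepG2 monolayers (overnight attachment, MEM with 10% FBS) were exposed to test compounds for 1 hr at 37 C and read at Ex 540/Em 590 nm.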
# [7] = qHTS assay to test for compound auto fluorescence at 535 nm (green) in HepG2 cells (AID 720675)
# [8] = qHTS assay to test for compound auto fluorescence at 460 nm (blue) in HEK293 cells (AID 720678)
# Procedure, shortened: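 Cells were seeded and left to adhere for 4-5 hr at 37C. Compounds were then pin-transferred. After an overnight incubation at 37C under 5% CO2, intrinsic fluorescence at 405/460 nm was measured and referenced to triamterene.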
# [9] = qHTS assay to test for compound auto fluorescence at 535 nm (green) in HEK293 cells (AID 720680)
# [10] = qHTS assay to test for compound auto fluorescence at 460 nm (blue) in HEK293 cell free culture (AID 720681)
# Procedure, shortened: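 Test compounds were pinned into cell-free culture medium (DMEM with 10% FBS) and fluorescence was read directly at Ex/Em 405/460 nm. Signals were expressed as fluorescence equivalents of triamterene, with DMSO vehicle as control.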
# [11] = qHTS assay to test for compound auto fluorescence at 535 nm (green) in HEK293 cell free culture (AID 720682)
# Procedure, shortened: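 Steps: dispense DMEM/10% FBS into empty wells; pin in compound or DMSO; measure fluorescence at 485/535 nm. Values are fluorescein equivalents.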
# [12] = qHTS assay to test for compound auto fluorescence at 590 nm (red) in HEK293 cell free culture (AID 720683)
# Procedure, shortened: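 Tox21 10K library compounds were pinned into cell-free DMEM with 10% FBS and fluorescence was read at excitation 540 nm. Activity is expressed as Rose Bengal sodium equivalency.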
# [13] = qHTS assay to test for compound auto fluorescence at 590 nm (red) in HepG2 cell free culture (AID 720684)
# Procedure, shortened: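 Ex 540 / Em 590 nm read of compound in cell-free MEM (10% FBS). Rose Bengal sodium reference.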
# [14] = qHTS assay to test for compound auto fluorescence at 460 nm (blue) in HepG2 cell free culture (AID 720685)
# Procedure, shortened: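 Cell-free plates of MEM plus 10% FBS received 23 nL compound or DMSO vehicle; blue-channel (405/460 nm) intensity scored against triamterene as reference fluorophore.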
# [15] = qHTS assay to test for compound auto fluorescence at 535 nm (green) in HepG2 cell free culture (AID 720686)
# [16] = qHTS assay to test for compound auto fluorescence at 460 nm (blue) in HepG2 cells (AID 720687)
# Procedure, shortened: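 Cells (2,000/well in MEM with 10% FBS) attached overnight at 37 C, then were exposed to compound or DMSO for 1 hr at 37 C, 5% CO2. Fluorescence read at Ex/Em 405/460 nm, expressed as triamterene-equivalent signal.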
# [17] = qHTS assay for small molecule agonists of the p53 signaling pathway (AID 651631; calls by dose curve; further: potency means the concentration at half of the fitted maximal effect; nearly all actives have a fitted effect of over 15% in size)
# Procedure, shortened: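 HCT-116 p53RE-bla reporter line, 16 h compound treatment at 37 °C, then fluorescence after 2 h with B/G FRET substrate.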
# [18] = qHTS assay to test for compound auto fluorescence at 590 nm (red) in HEK293 cells (AID 720679)
# Procedure, shortened: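 Each well held 2,000 HEK293 cells in medium containing 10% dialyzed FBS. Following 4-5 hr attachment at 37C, 23 nL test compound or DMSO was added; plates sat overnight, and red fluorescence (540/590nm) was recorded.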
# [19] = target: Glucocorticoid receptor (Homo sapiens) (UniProt P04150); assay: qHTS assay to identify small molecule agonists of the glucocorticoid receptor (GR) signaling pathway (AID 720691; active means well fitted activation curve with a large enough effect in the signal ratio in the repeat runs, not every such curve was filed as active; the % refers to the signal ratio); conditions: GR-bla HeLa, beta-lactamase reporter ratio, 18 h; activation: at 62.4 µM (top of the series)
# Chain of Glucocorticoid receptor (Homo sapiens) (P04150 whole entry, looked up): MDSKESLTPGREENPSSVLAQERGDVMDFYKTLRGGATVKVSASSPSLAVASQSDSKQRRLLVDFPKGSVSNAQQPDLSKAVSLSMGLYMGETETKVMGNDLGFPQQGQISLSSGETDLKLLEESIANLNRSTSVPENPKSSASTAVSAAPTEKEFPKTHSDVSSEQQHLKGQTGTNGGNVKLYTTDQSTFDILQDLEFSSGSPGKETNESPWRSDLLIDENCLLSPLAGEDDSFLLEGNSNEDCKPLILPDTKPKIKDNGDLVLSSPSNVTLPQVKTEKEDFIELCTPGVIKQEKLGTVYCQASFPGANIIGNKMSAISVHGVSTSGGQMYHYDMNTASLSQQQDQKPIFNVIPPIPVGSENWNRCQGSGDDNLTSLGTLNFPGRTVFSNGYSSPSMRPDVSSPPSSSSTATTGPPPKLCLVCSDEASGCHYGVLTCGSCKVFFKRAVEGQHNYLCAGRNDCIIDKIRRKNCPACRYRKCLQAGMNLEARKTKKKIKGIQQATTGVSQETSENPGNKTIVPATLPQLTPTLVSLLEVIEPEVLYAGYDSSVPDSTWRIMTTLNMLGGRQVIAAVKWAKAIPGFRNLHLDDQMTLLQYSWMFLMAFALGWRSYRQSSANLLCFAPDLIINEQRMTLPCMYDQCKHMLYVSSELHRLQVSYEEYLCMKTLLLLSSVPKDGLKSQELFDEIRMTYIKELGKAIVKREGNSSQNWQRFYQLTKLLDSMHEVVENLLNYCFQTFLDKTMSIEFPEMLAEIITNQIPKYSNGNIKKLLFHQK
# Procedure, shortened: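 A HeLa cervical cancer line expressing GR and a glucocorticoid response element-driven beta-lactamase gene is treated with compounds for 18 h; LiveBLAzer B/G FRET substrate is then applied and fluorescence read.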
# [20] = target: Glucocorticoid receptor (Homo sapiens) (UniProt P04150); assay: qHTS assay to identify small molecule antagonists of the glucocorticoid receptor (GR) signaling pathway (AID 720692; active means well fitted inhibition curve with a large enough effect in the signal ratio in the repeat runs, not every such curve was filed as active; the % refers to the signal ratio; further: potency means the concentration at half of the fitted maximal effect)
# Procedure, shortened: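 GRE-bla HeLa line, dex-stimulated (5 nM final). Compound exposure 18 h, 37 C. Beta-lactamase FRET read after 2 h RT substrate.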
SMILES,Potency [1],Potency [2],Potency [3],Potency [4],Potency [5],Potency [6],Potency [7],Potency [8],outcome [9],Potency [10],outcome [11],Potency [12],Potency [13],Potency [14],Potency [15],Potency [16],Potency [17],Potency [18],Potency [19],Potency [20]
Cc1cc(O)c(C(C)(C)C)cc1C(C)(C)C,inactive,9.69 µM (active),15.4 µM (active),15.4 µM (active),0.969 µM (active),inactive,inactive,inactive,inactive,inactive,inactive,inactive,inactive,inactive,inactive,inactive,,,,
Oc1c(Cl)cc(Cl)c2cccnc12,13.3 µM (active),,,,10.6 µM (active),inactive,inactive,inactive,inactive,inactive,inactive,inactive,inactive,inactive,inactive,inactive,2.37 µM (active),inactive,,
O=C1C=CC(=O)N1c1ccc(Cc2ccc(N3C(=O)C=CC3=O)cc2)cc1,,10.9 µM (active),15.4 µM (active),7.7 µM (active),6.86 µM (active),inactive,inactive,inactive,inactive,inactive,inactive,inactive,inactive,inactive,inactive,inactive,13.7 µM (active),inactive,,
CC(C)OC(=O)c1cc2c(OCC(O)CNC(C)(C)C)cccc2[nH]1 (stereo not given),inactive,inactive,inactive,inactive,inactive,inactive,inactive,inactive,inactive,inactive,inactive,inactive,inactive,inactive,,inactive,,inactive,inactive,inactive
Cc1onc(-c2c(Cl)cccc2Cl)c1C(=O)N[C@@H]1C(=O)N2[C@@H]1SC(C)(C)[C@@H]2C(=O)O,inactive,inactive,inactive,inactive,inactive,inactive,inactive,inactive,inactive,inactive,inactive,inactive,inactive,inactive,,,,inactive,inactive,
Cc1cc(O)c(Cl)c(C)c1Cl,inactive,68.6 µM (active),61.1 µM (active),54.5 µM (active),1.93 µM (active),inactive,inactive,inactive,inactive,inactive,inactive,inactive,inactive,inactive,inactive,inactive,,inactive,inactive,
CCc1cc(Cc2cc(CC)cc(C(C)(C)C)c2O)c(O)c(C(C)(C)C)c1,inactive,10.9 µM (active),61.1 µM (active),inactive,0.864 µM (active),inactive,,inactive,inactive,inactive,inactive,inactive,inactive,inactive,inactive,,,inactive,,
Oc1cc2ccccc2c2ccccc12,inactive,6.11 µM (active),17.2 µM (active),19.3 µM (active),0.969 µM (active),inactive,inactive,inactive,inactive,inactive,inactive,inactive,inactive,inactive,inactive,inactive,,,,19.5 µM (active)
O=C1c2c(O)ccc(Nc3ccc(CCO)cc3)c2C(=O)c2c([N+](=O)[O-])ccc(O)c21,inactive,inactive,48.6 µM (active),inactive,1.93 µM (active),inactive,inactive,inactive,inactive,inactive,inactive,inactive,inactive,inactive,,inactive,,inactive,inactive,
Cn1cc(C(=O)[C@@H]2CCc3nc[nH]c3C2)c2ccccc21,inactive,inactive,inactive,inactive,inactive,inactive,inactive,inactive,inactive,inactive,inactive,inactive,inactive,inactive,,inactive,,inactive,inactive,
CCCCCCCC/C=C\CCCCCCCCOCCO,inactive,31.6 µM (active),39.8 µM (active),79.4 µM (active),1.78 µM (active),inactive,,inactive,inactive,inactive,inactive,inactive,inactive,inactive,inactive,inactive,,inactive,,
O=S1(=O)CC(Cl)(Cl)C(Cl)(Cl)C1,4.86 µM (active),3.06 µM (active),24.3 µM (active),15.4 µM (active),12.2 µM (active),inactive,,inactive,inactive,inactive,inactive,inactive,inactive,inactive,inactive,inactive,,inactive,,
Cc1ccc(-n2nc(C(C)(C)C)cc2NC(=O)Nc2ccc(OCCN3CCOCC3)c3ccccc23)cc1,inactive,inactive,inactive,inactive,18.8 µM (active),inactive,inactive,inactive,inactive,inactive,inactive,inactive,inactive,inactive,inactive,,,inactive,,
[Cl][Bi]([Cl])([c]1ccccc1)([c]1ccccc1)[c]1ccccc1,,21.6 µM (active),60.8 µM (active),,43 µM (active),inactive,inactive,inactive,inactive,inactive,inactive,inactive,inactive,inactive,inactive,inactive,24.2 µM (active),inactive,,
CCCCCCOC(=O)c1ccc(O)cc1,21.7 µM (active) and 19.3 µM (active),inactive,inactive,27.3 µM (active) and 17.2 µM (active),6.12 µM (active) and 8.63 µM (active),inactive,inactive,inactive,inactive,inactive,inactive,inactive,inactive,inactive,inactive,inactive,,inactive,inactive,
CC(NN)c1ccccc1 (stereo not given),inactive,inactive,inactive,inactive,inactive,inactive,inactive,inactive,inactive,inactive,inactive,inactive,inactive,inactive,inactive,inactive,,inactive,inactive,inactive
COc1ccc(C(=O)/C(Br)=C\C(=O)O)cc1,,inactive,,,inactive,inactive,inactive,inactive,inactive,inactive,inactive,inactive,inactive,inactive,inactive,,10.6 µM (active) and 21.7 µM (active),,inactive,inactive
CCC(C)Nc1ccc(NC(C)CC)cc1 (stereo not given),inactive,14 µM (active),inactive,44.1 µM (active),8.8 µM (active),inactive,inactive,inactive,inactive,inactive,inactive,inactive,inactive,inactive,inactive,inactive,,,,
Cc1cc(O)c(C(C)(C)C)cc1Sc1cc(C(C)(C)C)c(O)cc1C,inactive,13.7 µM (active),54.4 µM (active),61 µM (active),0.768 µM (active),inactive,inactive,inactive,inactive,inactive,inactive,inactive,inactive,inactive,inactive,inactive,,inactive,,
CCCCCCCC[N+](CCCCCCCC)(CCCCCCCC)CCCCCCCC,inactive,13.7 µM (active),30.6 µM (active),27.3 µM (active),0.0768 µM (active),inactive,inactive,inactive,inactive,inactive,inactive,inactive,inactive,inactive,inactive,inactive,,inactive,,
NNc1nc(-c2ccc(N)cc2)cs1,inactive,inactive,24.3 µM (active),inactive,0.0545 µM (active),inactive,inactive,inactive,inactive,inactive,inactive,inactive,inactive,inactive,inactive,,,inactive,,
Clc1ccc2n[nH]nc2c1,inactive,inactive,inactive,inactive,,inactive,inactive,inactive,inactive,inactive,inactive,inactive,inactive,inactive,inactive,inactive,,inactive,inactive,
C[C@@H](NCCCc1cccc(C(F)(F)F)c1)c1cccc2ccccc12,inactive,18.8 µM (active),26.6 µM (active),26.6 µM (active),,inactive,inactive,inactive,inactive,inactive,inactive,inactive,inactive,inactive,inactive,,,inactive,,
